For one assay, the system named is C33A. The assay can be described thus: Primary qHTS to identify gynecologic anti-cancer compounds using libraries of approved drugs and bioactive compounds (AID 1345084). Also: nearly all actives have a fitted effect of over 55% in size. Also: potency is read from the fitted curve at half-maximal effect. The settings on record: Gynecologic cancer cell panel viability, ATPlite luminescence, 48 h; series mostly up to 57.5 µM. In outline:
(§1)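 Cell viability after 48 h drug treatment, ATPlite luminescence readout; five doses.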

The next assay has as its system CASKI. The description is as above. The settings on record: Gynecologic cancer cell panel viability, ATPlite luminescence, 48 h; series mostly up to 57.5 µM. In a few lines:
as §1
For orientation: Cellular ATP, detected with luciferase, serves as a proxy for viable cell number.

In another assay the test system is Es-2. Described as above. Particulars: Gynecologic cancer cell panel viability, ATPlite luminescence, 48 h; series mostly up to 57.5 µM. In a few lines:
as §1

In the next assay the test system is HeLa. The description is as above. Particulars: Gynecologic cancer cell panel viability, ATPlite luminescence, 48 h; series mostly up to 57.5 µM. In outline:
as §1

The test system of the next assay is Hek293T. Described as above. The settings on record: Gynecologic cancer cell panel viability, ATPlite luminescence, 48 h, control line for the selectivity index; series mostly up to 57.5 µM. In outline:
as §1

Another assay deals with JEG-3. The assay is described as above. The settings on record: Gynecologic cancer cell panel viability, ATPlite luminescence, 48 h; series mostly up to 57.5 µM. In a few lines:
as §1

A further assay has as its system OV90. The assay is described as above. The settings on record: Gynecologic cancer cell panel viability, ATPlite luminescence, 48 h; series mostly up to 57.5 µM. In outline: as §1
Another assay deals with PA-1. The description is as above. The settings on record: Gynecologic cancer cell panel viability, ATPlite luminescence, 48 h; series mostly up to 57.5 µM. In a few lines:
as §1

Another assay concerns SKOV3. Described as above. Particulars: Gynecologic cancer cell panel viability, ATPlite luminescence, 48 h; series mostly up to 57.5 µM. In a few lines:
as §1

The test system of a further assay is Tov-21-G. The assay is described as above. Particulars: Gynecologic cancer cell panel viability, ATPlite luminescence, 48 h; series mostly up to 57.5 µM. In a few lines: as §1
A further assay concerns Tov112D. The assay is described as above. Particulars: Gynecologic cancer cell panel viability, ATPlite luminescence, 48 h; series mostly up to 57.5 µM. In outline: as §1
The nature of assay [1]: Drug repurposing screens with cells derived from glioblastoma tumor samples (AID 1345199). Also: nearly all actives have a fitted effect of over 40% in size. Also: potency is read from the fitted curve at half-maximal effect. As to activity, negative = cell killing: % is scaled to controls: 0 for no effect and ±100 for the full control effect. Particulars: GBM patient neurospheres viability, ATP luminescence, 48 h. In a few lines:
(§2)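 Four patient lines of CD133+ GBM neurospheres were screened at several concentrations; hits were retested in those lines plus three slower-growing GBM lines, using 48-hour treatment and ATP-based viability.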

A further assay has as its system astro. The assay is described as above. Particulars: viability, ATP luminescence, 48 h; series mostly up to 45.9 µM. In outline: as §2
A further assay concerns CAOV3. The assay can be described thus: Primary qHTS to identify gynecologic anti-cancer compounds using libraries of approved drugs and bioactive compounds (AID 1345084). Also: nearly all actives have a fitted effect of over 55% in size. Also: potency is read from the fitted curve at half-maximal effect. Particulars: Gynecologic cancer cell panel viability, ATPlite luminescence, 48 h; series mostly up to 57.5 µM. In a few lines:
as §1

For a further assay, the system named is WaGa. The assay can be described thus: qHTS assay to identify novel small-molecules to repurpose for Merkel cell carcinoma treatment (AID 1296009). Also: nearly all actives have a fitted effect of over 60% in size. Also: potency is read from the fitted curve at half-maximal effect. The settings on record: MCC and control cell lines, CellTiter-Glo viability, 72 h; series mostly up to 46 µM. In outline: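 Cells were treated for 72 hr at 37 degree celsius with compounds in 8- or 11-point dose response. Viability was read by CellTiter-Glo luminescence, normalized to no-cell (cytotoxicity) and DMSO controls.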
In general terms: qHTS replaces the single test concentration by a dilution series.

The target in assay [2] is Nuclear receptor subfamily 1 group I member 2 (Rattus norvegicus) (UniProt Q9R1A7). The assay can be described thus: qHTS assay for small molecule activators of the rat pregnane X receptor (rPXR) signaling pathway (AID 651751; call rule not given here; also: 0% is about no effect). The settings on record: rPXR reporter cells, luciferase (One-Glo), 24 h.
Chain of Nuclear receptor subfamily 1 group I member 2 (Rattus norvegicus) (Q9R1A7 whole entry, looked up): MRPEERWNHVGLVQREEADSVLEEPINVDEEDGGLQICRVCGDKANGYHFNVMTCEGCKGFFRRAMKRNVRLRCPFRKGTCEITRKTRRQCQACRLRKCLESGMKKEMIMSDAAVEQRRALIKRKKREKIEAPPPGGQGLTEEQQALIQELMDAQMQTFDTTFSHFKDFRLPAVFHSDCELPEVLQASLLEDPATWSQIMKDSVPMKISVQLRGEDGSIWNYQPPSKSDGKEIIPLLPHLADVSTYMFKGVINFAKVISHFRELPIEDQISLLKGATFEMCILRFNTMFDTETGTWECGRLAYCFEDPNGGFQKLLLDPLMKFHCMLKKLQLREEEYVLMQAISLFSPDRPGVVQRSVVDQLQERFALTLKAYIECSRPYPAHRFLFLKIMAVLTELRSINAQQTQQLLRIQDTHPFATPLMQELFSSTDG
Assay [3] in a line: qHTS assay for small molecule activators of the human pregnane X receptor (PXR) signaling pathway (AID 720659; call rule not given here; also: 0% is about no effect).
Where [4] appears, read: at 46.1 µM (top of the series), tumour line C.

Values without a mark were called inactive. Inconclusive results are not listed. The source made the active and inactive calls. Unless noted, calls follow the shape of the dose curve; as a rule, active = well fitted curve in the direction sought with a large enough effect; inconclusive = small, poorly fitted or top-dose-only effect, or another doubt; inactive = no such curve, though single readings can be large; an effect the other way counts as inactive or inconclusive.

Turning to `Oc1ccc(C2CNCCc3c2cc(O)c(O)c3Cl)cc1` (stereo not given), the Potency entry in the assay with C33A, in the assay with CASKI, with Es-2, in the assay on HeLa, in the assay with Hek293T and in the assay with JEG-3 was “inactive” in each case. In addition, the Potency result in the assay on OV90, with PA-1, in the assay with SKOV3, with Tov-21-G, in the assay with Tov112D and in the assay with astro was “inactive” each time. For the same compound, the activity, negative = cell killing in assay [1] (setting [4]) was 2.51%.
For the compound `N[C@@H]1CONC1=O`, the Potency result in the assay with C33A, in the assay with CAOV3, in the assay with CASKI, in the assay with Es-2, with HeLa and with Hek293T was “inactive” each time. Besides, the Potency entry in the assay on JEG-3, in the assay on OV90, with PA-1, in the assay on SKOV3, in the assay on Tov-21-G and in the assay with Tov112D was “inactive” in each case. For the same compound, in the assay on astro, the Potency entry is “inactive”.
For the compound `CC(C)C[C@H](NC(=O)[C@@H](O)[C@H](N)Cc1ccccc1)C(=O)O`, the Potency result in the assay with WaGa was “inactive”.
For `CNCc1ccc(-c2[nH]c3cc(F)cc4c3c2CCNC4=O)cc1`, the Potency result with WaGa, with C33A, in the assay on CASKI, with Es-2, in the assay on HeLa and in the assay with Hek293T was “inactive” in each case. Moreover, the Potency result in the assay with JEG-3, in the assay on OV90, with PA-1, in the assay on SKOV3, with Tov-21-G and with Tov112D was “inactive” each time.
With `COc1ccc(C2=N[C@H](c3ccc(Cl)cc3)[C@H](c3ccc(Cl)cc3)N2C(=O)N2CCNC(=O)C2)c(OC(C)C)c1`, in the assay on WaGa, the Potency is 2.96 µM (active).
Take `O=c1[nH]c(-c2ccc(C(F)(F)F)cc2)nc2c1CSCC2`: the Potency entry with WaGa is “inactive”. Further, the Potency in the assay with Es-2 is 28.2 µM (active).
For `COc1cccc2cc(-c3nc(C4CCC(C(=O)O)CC4)n4ncnc(N)c34)[nH]c12` (stereo not given), the Potency in the assay on C33A is 7.94 µM (active); with Es-2 it was 7.08 µM (active); in the assay on OV90, 7.94 µM (active); in the assay on PA-1, 3.16 µM (active); in the assay with SKOV3, 11.2 µM (active); in the assay with Tov-21-G, 3.55 µM (active). Besides, the Potency entry with HeLa and in the assay on JEG-3 was “inactive” each time.
In the case of `O=C(NOC[C@H](O)CO)c1ccc(F)c(F)c1Nc1ccc(I)cc1F`, the Potency entry in the assay with C33A, in the assay on CASKI, in the assay with HeLa, with Hek293T, in the assay on JEG-3 and with PA-1 was “inactive” in each case. Further, the Potency result with SKOV3 and in the assay on Tov112D was “inactive” each time. The Potency in the assay with astro was 0.447 µM (active).
Take `C#Cc1cccc(Nc2ncnc3cc(OCCOC)c(OCCOC)cc23)c1`: the values for the Potency in the assay with WaGa and in the assay on SKOV3 were 29.6 µM (active) and 10 µM (active), respectively. Besides, the Potency result with C33A, in the assay with CASKI, with Es-2, with HeLa, in the assay with Hek293T and in the assay with JEG-3 was “inactive” throughout. Also, the Potency entry with OV90, with PA-1 and in the assay on Tov112D was “inactive” each time.
`COc1ccccc1[C@H](c1cccc2ccccc12)[C@@](C)(C#N)C(=O)N1CCC(c2cccc(C(F)(F)F)c2)CC1`: the Potency result in the assay on C33A, in the assay on CAOV3, with CASKI, in the assay with Es-2, with HeLa and with Hek293T was “inactive” each time. Also, the Potency result in the assay on JEG-3, in the assay on OV90, with PA-1, in the assay with Tov-21-G and with Tov112D was “inactive” each time.
In the case of `NC[C@H](O)c1ccc(O)c(O)c1`, the Potency result in the assay with C33A, in the assay on CAOV3, in the assay on CASKI, with Es-2, in the assay on HeLa and in the assay with Hek293T was “inactive” in each case. For the same compound, the Potency entry in the assay with JEG-3, in the assay with OV90, in the assay on PA-1, with SKOV3, in the assay with Tov-21-G and with Tov112D was “inactive” in each case. In addition, the Potency result in the assay on astro is “inactive”. Moreover, the activity, negative = cell killing in assay [1] (at 45.9 µM (top of the series), tumour line B) is -10.5%; in [1] (at 45.9 µM (top of the series), tumour line D), -7.44%; in [1] (at 46 µM (top of the series), tumour line A), -26.2%; in assay [1] (setting [4]), -17.3%. Besides, the max response in [2] was 2.15%. Also, the result in assay [3] was inactive.
